{"source": "PubChem BioAssay AID743364", "about": "(National Center for Advancing Translational Sciences (NCATS), 2014)", "note": "Values without a mark were called inactive. Calls follow the shape of the dose curve; as a rule, active = well fitted curve in the direction sought with a large enough effect; inactive = no such curve, though single readings can be large or run the other way.", "data": [{"assay": "qHTS profiling of inhibitors of Plasmodium falciparum (3D7) proliferation (acoustic dispense)", "settings": "P. falciparum 3D7 in erythrocytes, SYBR Green, 72 h; series mostly up to 49.8 µM; activity change: at the top concentration", "description": "Plasmodium falciparum is a virulent malarial parasite that kills 1-2 million people worldwide each year. Transmitted by mosquitoes, the sporozoite form of the parasite enters the blood stream to infect hepatocytes, where they become merozoites that infect red blood cells (erythrocytes). Within erythrocytes, merozoites begin a […] cycle of growth and division, after which the parasite is released to infect new red blood cells. Gametocytes, which form within erythrocytes as well, circulate in the bloodstream and are ingested by the mosquito, thereby completing the life cycle. To profile malarial isolates for differential chemical responses and to identify inhibitors of malarial growth, an assay that measures P. falciparum growth and replication within erythrocytes was employed. This assay uses a DNA binding fluorescent dye (SYBR Green) to detect parasite DNA following cell lysis. Because mature erythrocytes lack DNA, only Plasmodium-derived DNA is detected.\nThe SYBR Green viability assay was adapted from a method described previously (Plouffe et al., 2008). For screening 3 ul culture medium was dispensed into 1536 well black clear bottom plates (Aurora Biotechnologies) using a Multidrop Combi (Thermo Fisher Scientific Inc.), 23 nL of compounds in DMSO were added by an acoustic dispenser (EDC Biosystems), and 5 ul of erythrocytes infected with P. falciparum (0.3% parasitemia, 2.5% hematocrit final concentration) were added. The plates were incubated at 37 C in a humidified incubator in 5% CO2 for 72 h, and 2 ul lysis buffer (20 mM Tris HCl, 10 mM EDTA, 0.16% saponin, 1.6% triton X, 10X SYBR Green I supplied as 10,000X […] by Invitrogen) was added to each well. The plates were mixed for 25 sec with gentle shaking and incubated overnight at room temperature in the dark. The following morning, fluorescence intensity at 485(14) nm excitation and 535(25) nm emission wavelengths was measured on an EnVision (Perkin Elmer) plate reader. Plate reads were normalized relative to the control inhibitor (0.29 uM artemisinin) and vehicle (DMSO) wells present on each plate and then corrected by an algorithm using vehicle-only control plates at the beginning and end of the compound plate stack.", "values": [{"smiles": "C[C@H]1CCCC=CC2C[C@H](O)C[C@@H]2[C@H](O)C=CC(=O)O1", "note": "(stereo not given in full)", "activity change": "-0.681%"}, {"smiles": "C[C@@H]1C[C@@H]([C@H](O)CC2CC(=O)NC(=O)C2)C(=O)[C@@H](C)C1", "activity change": "-0.385%"}, {"smiles": "COC1=CC(C)=C[C@@H](C)[C@@H](O)[C@@H](C)CC(C)=CC=C[C@H](OC)[C@H]([C@@H](C)[C@@H](O)[C@H](C)[C@@]2(O)C[C@@H](O)[C@H](C)[C@@H](C(C)C)O2)OC1=O", "activity change": "1.19%"}, {"smiles": "O=C(C[C@@H]1NCCC[C@@H]1O)Cn1cnc2ccccc2c1=O", "activity change": "-1.69%"}, {"smiles": "CC1=C(O)C(=O)C=C2C1=CC=C1[C@@]2(C)CC[C@@]2(C)[C@@H]3C[C@](C)(C(=O)O)CC[C@]3(C)CC[C@]12C", "activity change": "2.81%"}, {"smiles": "C[C@]12O[C@H](C[C@@]1(O)C(=O)O)n1c3ccccc3c3c4c(c5c6ccccc6n2c5c31)CNC4=O", "activity change": "0.751% [at 4.15 µM]"}, {"smiles": "CC(=O)N(O)CCCP(=O)(O)O", "activity change": "9.16%"}, {"smiles": "CO[C@H]1CCC(O[C@H]2C[C@H]([C@]3(C)CC[C@]4(C[C@H](O)[C@@H](C)[C@@H]([C@@H](C)C=C(C)C(=O)[C@H](C)C[C@H](C)C(=O)O)O4)O3)O[C@]3(O[C@@H]([C@H]4O[C@@](O)(CO)[C@H](C)C[C@H]4C)C[C@H]3C)[C@H]2C)O[C@H]1C", "note": "(stereo not given in full)", "activity change": "-0.523%"}, {"smiles": "CN1C(=O)C[C@H](C(=O)N[C@@H](Cc2cnc[nH]2)C(=O)N2CCC[C@@H]2C(N)=O)NC1=O", "activity change": "94.2%"}, {"smiles": "O=c1[nH]c2ccc(Cl)cc2c(N[C@@H]2CN3CCC2CC3)c1-c1nc2ccccc2[nH]1", "activity change": "0.942%"}, {"smiles": "CC(=Cc1csc(C)n1)[C@@H]1C[C@H]2O[C@@H]2CCC[C@H](C)[C@@H](O)[C@@H](C)C(=O)C(C)(C)[C@@H](O)CC(=O)O1", "activity change": "0.503%"}, {"smiles": "CC=C(C)C(=O)N[C@@H](c1ccccc1)[C@@H](O)C(=O)O[C@H]1C[C@@]2(O)[C@@H](OC(=O)c3ccccc3)[C@@H]3[C@]4(OC(C)=O)CO[C@@H]4C[C@H](O)[C@@]3(C)C(=O)[C@H](OC(C)=O)C(=C1C)C2(C)C", "activity change": "1.68%"}, {"smiles": "COC(=O)[C@@]1(OC)C[C@@H]2O[C@@]1(C)n1c3ccccc3c3c4c(c5c6ccccc6n2c5c31)C(=O)N(C)C4", "activity change": "0.473% [at 16.5 µM]"}, {"smiles": "CC(=O)Nc1nnc(S(N)(=O)=O)s1", "activity change": "67.7%"}, {"smiles": "CC(C)(N)CNC(=O)CC1CCC2(CC1)OOC1(O2)C2CC3CC(C2)CC1C3", "note": "(stereo not given)", "activity change": "0.389%"}]}]}
